Reference: PubChem BioAssay AID687016 (The Scripps Research Institute Molecular Screening Center, 2013)
Screen size: about 370,000 compounds; about 2,800 (0.76%) were called active. Cut-off read from the data, not from the text of the source: active = inhibition above about 21%; inactive = the rest. The sample as a whole holds a higher share of actives than the screen did.

Molecular target: E3 ubiquitin-protein ligase UHRF1 (Homo sapiens) (UniProt Q96T88)
Test: blockers of UHRF1 binding to methyl-oligo – biochemical, TR-FRET, human UHRF1, single concentration, counter-screen for MBD2 inhibitor project, primary screen (AID 687016);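 note: UHRF1 SRA domain binding a hemimethylated CpG hairpin DNA probe; 0% = median of test compound wells and 100% = reference inhibitor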
Conditions: UHRF1 binding to methylated oligo, at 4.4 µM, active compounds read high

E3 ubiquitin-protein ligase UHRF1 (Homo sapiens), sequence (Q96T88 whole entry, looked up, the tested form may be a part): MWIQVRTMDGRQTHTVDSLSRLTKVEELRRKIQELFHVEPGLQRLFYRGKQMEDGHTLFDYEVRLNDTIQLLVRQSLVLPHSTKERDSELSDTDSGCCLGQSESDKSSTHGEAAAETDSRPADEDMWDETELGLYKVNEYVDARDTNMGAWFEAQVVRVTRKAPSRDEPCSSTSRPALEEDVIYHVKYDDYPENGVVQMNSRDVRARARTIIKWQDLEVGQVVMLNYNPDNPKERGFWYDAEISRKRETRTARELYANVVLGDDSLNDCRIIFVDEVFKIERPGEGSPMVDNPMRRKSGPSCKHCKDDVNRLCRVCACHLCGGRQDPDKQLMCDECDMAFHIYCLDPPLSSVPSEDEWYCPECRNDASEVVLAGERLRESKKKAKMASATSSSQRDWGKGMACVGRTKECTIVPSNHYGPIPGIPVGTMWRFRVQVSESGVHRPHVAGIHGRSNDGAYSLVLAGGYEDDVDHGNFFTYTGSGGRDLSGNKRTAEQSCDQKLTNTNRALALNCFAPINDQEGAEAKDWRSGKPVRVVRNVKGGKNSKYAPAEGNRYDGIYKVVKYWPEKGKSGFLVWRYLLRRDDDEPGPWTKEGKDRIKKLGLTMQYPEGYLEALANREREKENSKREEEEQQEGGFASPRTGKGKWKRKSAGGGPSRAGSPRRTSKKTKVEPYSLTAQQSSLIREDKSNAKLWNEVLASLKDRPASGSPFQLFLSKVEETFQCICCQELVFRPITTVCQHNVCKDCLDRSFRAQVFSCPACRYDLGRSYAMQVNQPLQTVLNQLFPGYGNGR

| Structure (SMILES) | inhibition |
| --- | --- |
| COc1cccc(CSc2nnc(-c3cccnc3)n2Cc2ccccc2)c1 | -0.03% (inactive) |
| O=C(c1ccncc1)N1CC[C@H]2[C@H](CCCN2Cc2ccc(F)cc2)C1 | -0.99% (inactive) |
| Cc1ccc(C(=O)O)cc1-c1ccc(/C=C2\SC(=O)N(CC(=O)Nc3ccc4c(c3)OCO4)C2=O)o1 | 12.9% (inactive) |
| O=C(NC1CCCCN(Cc2ccc(Cl)cc2)C1=O)c1ccc(Br)cc1 (stereo unspecified) | -3.02% (inactive) |
| COc1ccccc1N(CC(=O)N/N=C(\C)c1ccccc1O)S(=O)(=O)c1ccc(C)cc1 | -1.56% (inactive) |
| Oc1c(CN2CCOCC2)ccc(CN2CCOCC2)c1O | 25.4% (active) |
| CC(c1c[nH]c2ccccc12)c1c(-c2ccccc2)n(C)c2ccccc12 (stereo unspecified) | 1.29% (inactive) |
| O=C(Nc1cccc(F)c1)c1cc(-c2ccco2)nc2ccccc12 | 23% (active) |
| CCOC(=O)[C@]12CCCC3=C1N(CCC3)C(=O)[C@@H](CC(=O)NCC13CC4CC(CC(C4)C1)C3)C2 | -0.2% (inactive) |
| CSc1nnc(SCc2nc3sc(C(=O)O)c(C)c3c(=O)[nH]2)s1 | 32.3% (active) |
| COC(=O)[C@H](C(C)C)N1CCc2nnn(Cc3ccc(C)cc3)c2-c2ccccc2S1(=O)=O | -0.67% (inactive) |
| CN(C)CCn1c(=S)[nH]c2ccc(Cl)cc2c1=O | -4.42% (inactive) |
| COc1ccc2c(C(C)c3ccc(N)cc3)cn(C)c2c1 (stereo unspecified) | 3.85% (inactive) |
| Cc1ccc(-n2c(SCC(=O)Nc3ccc(S(=O)(=O)Nc4nccs4)cc3)nnc2-c2cccnc2)cc1 | 3.04% (inactive) |
| CCOC(=O)C1(Cc2ccccc2)CCN(Cc2cn(C(C)=O)c3ccccc23)CC1 | -2.91% (inactive) |
| CCOC(=O)[C@]12CCCC3=C1N(CCC3)C(=O)[C@@H](CC(=O)NCc1cccs1)C2 | -1.06% (inactive) |
| COC(=O)c1ccc2nc(-c3ccc(C)cc3)c(Cc3ccc(OC)cc3C)n2c1 | 21.6% (active) |
| C=CCN1C(=O)[C@@H](CC(=O)NCCCCc2ccccc2)[C@]2(C(=O)OCC)CCCCC/C=C/12 | -1.86% (inactive) |
| O=C1CC[C@@]23CCCN2C(=O)CCC[C@H]3[C@H]1Cc1ccccc1 | 0.21% (inactive) |
| CC(C)(C)N(CC#CCC(O)(c1ccccc1)C1CCCC1)CCO (stereo unspecified) | 24.7% (active) |
| O=C(CN1CCC(NC(=O)NCc2ccccc2)CC1)Nc1ccc2c(c1)OCCO2 | 1.96% (inactive) |

| Structure (SMILES) | inhibition |
| --- | --- |
| CC(C)(C)c1cc(=O)n2c(nc3ccccc32)[nH]1 | 0.39% (inactive) |
| CC(NCc1ccco1)C(=O)N1CCCCC1 (stereo unspecified) | 0.03% (inactive) |
| CCCCN1C(=O)C(CC(=O)NCc2cccs2)CC(C(=O)N2CCOCC2)=C1C (stereo unspecified) | 22.9% (active) |
| O=[N+]([O-])c1ccc(COc2ccccc2CN2CCOCC2)cc1 | -1.96% (inactive) |
| Cc1ccc(CN2CC(C(=O)N3CCN(S(=O)(=O)c4ccccc4)CC3)CC2=O)cc1 (stereo unspecified) | 9.15% (inactive) |
| CC(C)(C)Cc1c(C2CCCCC2)nc2ccc(Br)cn12 | 0.2% (inactive) |
| COC(=O)c1nc(NC(=O)c2ccc(C(C)(C)C)cc2)n[nH]1 | 87.5% (active) |
| O=C(c1cccc(C(F)(F)F)c1)N1CC[C@H]2[C@H](CCCN2Cc2cc(F)cc(F)c2)C1 | -0.64% (inactive) |
| COc1ccc(Cl)cc1NC(=O)CCS(=O)(=O)c1ccc(Br)cc1 | 45.2% (active) |
| C=C(C)C1CC23C(=O)C4(C(=O)c5ccccc5)C[C@@]5(C)CCC(CC2C1(C)C)(C4=O)C35OC (stereo partly specified) | 0.2% (inactive) |
| C=CCn1c(SCC(N)=O)nnc1-c1ccccc1OC | -0.8% (inactive) |
| CN1C[C@]2(C=C3CCCCC3n3c(=O)n(-c4ccccc4)c(=O)n32)N=C1NC(=O)c1ccccc1 (stereo partly specified) | -2.02% (inactive) |
| CC(=O)Nc1c(-c2ccc(C)cc2)nc2ccc(Cl)cn12 | -0.52% (inactive) |
| Cc1ccccc1NC(=O)Cn1nnc(-c2ccccc2F)n1 | -2.25% (inactive) |
| Cc1cc(C)cc(OCC(=O)NNC(=O)CCN2C(=O)c3ccccc3C2=O)c1 | -0.19% (inactive) |
| O=C1NC(=O)C(c2ccc(Cl)cc2)N1 (stereo unspecified) | 2.25% (inactive) |
| COC(=O)[C@]12C[C@H](CC(=O)NCc3cccc4ccccc34)C(=O)N(CCc3ccc(OC)c(OC)c3)C1=C[C@H](C1CCCC1)O[C@@H]2C | 0% (inactive) |
| Cc1cccc(NC(=O)CSc2nnc(CCCCCNC(=O)OC(C)(C)C)o2)c1C | 34.9% (active) |
| O=C(Nc1cccc(Cl)c1)OC1CC2CC1[C@H]1CCCCN1[C@H]2Cc1ccccc1 (stereo partly specified) | 0.5% (inactive) |
| Cc1cc(C(=O)NN=C/C=C/c2ccco2)n[nH]1 | 5.21% (inactive) |
| CCCC1=Nc2cc(C(=O)NCc3ccco3)ccc2Sc2ccccc21 | 0.66% (inactive) |

| Structure (SMILES) | inhibition |
| --- | --- |
| COC(=O)C1CN(Cc2cn(Cc3ccc(F)cc3)nn2)CCS(=O)(=O)N1Cc1ccc(Cl)cc1 (stereo unspecified) | 2.82% (inactive) |
| O=S1(=O)c2c(NCc3ccco3)cccc2Oc2ccccc2CN1Cc1cn(Cc2cccc(C(F)(F)F)c2)nn1 | 3.97% (inactive) |
| Cc1ccc(S(=O)(=O)N(CC(=O)N/N=C/c2ccc(F)cc2)c2cccc3cccnc23)cc1 | 24.1% (active) |
| CC(=O)OC12CCCN(C1)/C(=C/c1ccncc1)C2 (stereo unspecified) | 3.27% (inactive) |
| CCN(CC)CCCNC(=O)Cn1cnc2sc(C)c(S(=O)(=O)N3CCN(c4ncccn4)CC3)c2c1=O | 31.2% (active) |
| Cc1cc([N+](=O)[O-])nn1CCCC(=O)Nc1cccnc1Cl | 1.45% (inactive) |
| CCN(CC)C(=O)CC[C@H]1CC[C@]2(CCCN(Cc3ccc(Cl)cc3)C2)O1 | -2.85% (inactive) |
| COC(=O)C(C)Oc1ccc2c(-c3cccc([N+](=O)[O-])c3)cc(=O)oc2c1 (stereo unspecified) | -2.28% (inactive) |
| C=CC1=C(C(=O)O)N2C(=O)[C@@H](NC(=O)/C(=N\OCC(=O)O)c3csc(N)n3)[C@H]2SC1 | 77.4% (active) |
| O=C(CCCCCN1C(=O)C2C3C=CC(C3)C2C1=O)Nc1ccccn1 (stereo unspecified) | -0.7% (inactive) |
| C#CCNC(=O)C[C@H]1C[C@@]2(C(=O)OC)C(=C[C@H](C(C)C)O[C@@H]2C2CC2)N(Cc2ccco2)C1=O | 1.95% (inactive) |
| CCCC(=O)OCC(=O)Nc1cc(Cl)ccc1[N+](=O)[O-] | -3.24% (inactive) |
| C[C@@H]1COc2cccc(N3CCCC3)c2S(=O)(=O)N1C | 0.4% (inactive) |
| Cc1c(CC(=O)N2CCN(C(=O)C3COc4ccccc4O3)CC2)c(=O)oc2c(O)c(O)ccc12 (stereo unspecified) | 28.8% (active) |
| COCC(=O)N(C)C[C@H]1Oc2cc(Br)ccc2S(=O)(=O)N([C@H](C)CO)C[C@H]1C | 0.32% (inactive) |
| C=CCOC/C=C/C#CCN(CC=C)Cc1ccc(OC)cc1OC | -1.02% (inactive) |
| CCOC(=O)[C@]12CCCCC/C=C\1N(Cc1ccc(OC)cc1)C(=O)[C@H]2CC(=O)NCCCN1CCCC1=O | -0.93% (inactive) |
| C=C1c2c(Cl)ccc(O)c2C(O)=C2C(=O)[C@]3(O)C(O)=C(C(N)=O)C(=O)[C@@H](N(C)C)[C@@H]3[C@@H](O)C12 (stereo partly specified) | 58.9% (active) |
| Cc1ccc(-c2nn(-c3ccc(F)cc3)cc2C(=O)NCC(c2cccs2)N2CCOCC2)cc1 (stereo unspecified) | -1.94% (inactive) |
| Cc1c(CN2CCC(C)CC2)c(=O)n(-c2ccccc2)n1C | 2.11% (inactive) |
| Cc1c(NC(=S)Nc2ccccc2)c(=O)n(-c2ccccc2)n1C | -4.22% (inactive) |

| Structure (SMILES) | inhibition |
| --- | --- |
| CCn1c2ccccc2c2cc(NC(=O)CSc3nnc(-c4ccccc4)n3-c3ccc(C)cc3)ccc21 | -2.76% (inactive) |
| CC(C)CNS(=O)(=O)CC1NCCc2ccccc21 (stereo unspecified) | 1.66% (inactive) |
| COc1ccc(CN2C(=O)N3Cc4cc(OC)ccc4C3CS2(=O)=O)cc1 (stereo unspecified) | -0.8% (inactive) |
| CC(C)(C)C(=O)CN1C2=NCCN2c2ccccc21 | 0.42% (inactive) |
| Cc1cc(C(=O)NNC(=O)c2cccc(S(=O)(=O)N3CCOCC3)c2)c2ccccc2n1 | -0.61% (inactive) |
| COc1ccc(Cn2cc(COC(=O)N(C)Cc3ccccc3)nn2)cc1 | 1.11% (inactive) |
| O=C(Nc1ccc(Cl)cc1)OCc1cc(-c2ccccc2)on1 | 2.42% (inactive) |
| Cc1ccc(S(=O)(=O)N2CCN(C(=O)CCC(=O)NC3CCCc4ccccc43)CC2)cc1 (stereo unspecified) | -0.03% (inactive) |
| CCOc1ccc(NC(=O)c2ccc(NC(=O)COC(=O)c3ccc(NC(=O)CC#N)cc3)cc2)cc1 | 23.6% (active) |
| CCOC(=O)c1csc(NC(=O)C2CCCN(S(=O)(=O)c3ccc(Cl)s3)C2)n1 (stereo unspecified) | 0.11% (inactive) |
| COc1ccc(COC[C@H](CC(C)C)N2CCN(C(=O)c3cccc(C(F)(F)F)c3)CCC2=O)cc1 | 21.1% (active) |
| Cc1ccc(C(=O)C2CCN(CC(=O)NCCC(C)C)CC2)cc1 | 9.98% (inactive) |
| CC(=O)Nc1ccccc1Sc1ccc2c3c(cccc13)C(=O)N(c1ccc(C)cc1)C2=O | 21.6% (active) |
| O=C(NCc1cccs1)C1CCN(S(=O)(=O)c2ccccc2[N+](=O)[O-])CC1 | 4.97% (inactive) |
| CCCC1CCC2(CCCN2CCOC(=O)NCc2ccccc2)CC1 (stereo unspecified) | 0.86% (inactive) |
| CCCn1c(NC(=O)C23CC4CC(CC(O)(C4)C2)C3)nc2ccccc21 | 21% (active) |
| COc1ccc(-c2ccc(CN3C(CC(C)C)C(=O)N(Cc4cn(CC5CCCCC5)nn4)CCS3(=O)=O)cc2)cc1 (stereo unspecified) | 1.54% (inactive) |
| C[C@@H](NC(=O)c1ccccc1OCC(=O)Nc1ccc(I)cc1)C(=O)N(C)Cc1ccccc1 | 0.7% (inactive) |
